Reference: PubChem BioAssay (Tox21)
Records with an inconclusive call do not appear. Where a call stands in place of a potency, no number is given. Values without a mark were called inactive. Calls of active or inactive are those of the source. Unless noted, calls follow the shape of the dose curve; as a rule, active = well fitted curve in the direction sought with a large enough effect in the repeat runs; inconclusive = weak or mixed curves; inactive = no such curve, though single readings can be large; an effect the other way counts as inactive or inconclusive.

Assays:
[1] = qHTS assay to identify small molecule antagonists of the thyroid receptor (TR) signaling pathway (AID 743065); also: series mostly up to about 70 µM; nearly all actives have a fitted effect of over 55% in size
Method in brief: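 GH3.TRE-Luc rat pituitary cells carrying two TR response elements driving luciferase were plated for 4 h, given compound plus 1 nM T3 (final), and incubated 23.5 h at 37 C. ONE-Glo luminescence measured reporter inhibition; CellTiter-Fluor fluorescence tracked cytotoxicity.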

[2] = tested on: thyroid hormone receptor (rat, GH3 cells); experiment: qHTS assay to identify small molecule agonists of the thyroid receptor (TR) signaling pathway (AID 743066; calls by dose curve)
[3] = target: Estrogen receptor (Homo sapiens) (UniProt P03372); experiment: qHTS assay to identify small molecule antagonists of the estrogen receptor alpha (ER-alpha) signaling pathway (AID 743069; active = well fitted curve in the direction sought with a large enough effect in the signal ratio in the repeat runs, not every such curve was filed as active; the % refers to the signal ratio)
Method in brief: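 A 17beta-estradiol challenge was applied right after compound transfer to ER-alpha-UAS-bla HEK293 cells previously kept in charcoal-stripped serum. Plates stood 18 hr at 37C and 5% CO2; fluorescence was read following 2 hr FRET substrate loading at room temperature.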

[4] = qHTS assay to identify small molecule antagonists of the estrogen receptor alpha (ER-alpha) signaling pathway - cell viability counter screen (AID 743074; calls by dose curve;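 also: HEK293 cells carrying ER-alpha-UAS-bla reporter stimulated with 17beta-estradiol; nearly all actives have a fitted effect of over 45% in size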)
[5] = target: Estrogen receptor (Homo sapiens) (UniProt P03372); experiment: qHTS assay to identify small molecule agonists of the estrogen receptor alpha (ER-alpha) signaling pathway (AID 743075; calls by dose curve;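 also: HEK293 GripTite cells with ER-alpha and UAS-driven beta-lactamase reporter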)
[6] = target: Estrogen receptor (Homo sapiens) (UniProt P03372); experiment: qHTS assay to identify small molecule agonists of the estrogen receptor alpha (ER-alpha) signaling pathway using the BG1 cell line (AID 743079); also: nearly all actives have a fitted effect of over 20% in size; also: potency is read from the fitted curve at half-maximal effect
[7] = qHTS assay to identify small molecule antagonists of the estrogen receptor alpha (ER-alpha) signaling pathway using the BG1 cell line (AID 743080; calls by dose curve;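 also: BG1 cells stimulated with 17beta-estradiol alongside compound; series mostly up to about 70 µM; nearly all actives have a fitted effect of over 25% in size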)
Method in brief: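 Quantitative HTS on the Tox21 10K library: BG1 cells with endogenous ER-alpha and ERE-luciferase reporter, 17beta-estradiol stimulation, 21.5 h compound exposure, luminescence endpoint with parallel fluorescence cytotoxicity counter-read.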

[8] = qHTS assay to identify small molecule antagonists of the estrogen receptor alpha (ER-alpha) signaling pathway using the BG1 cell line - cell viability counter screen (AID 743081);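 also: compound given together with 17beta-estradiol as the ER stimulus; series mostly up to about 70 µM; nearly all actives have a fitted effect of over 45% in size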
[9] = target: Aromatase (Homo sapiens) (UniProt P11511); experiment: qHTS assay to identify aromatase inhibitors (AID 743083); also: series mostly up to about 70 µM; nearly all actives have a fitted effect of over 55% in size
[10] = qHTS assay to identify aromatase inhibitors - cell viability counter screen (AID 743084);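 also: cells stimulated with testosterone during compound exposure; nearly all actives have a fitted effect of over 55% in size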
[11] = target: Aryl hydrocarbon receptor (Homo sapiens) (UniProt P35869); experiment: qHTS assay to identify small molecule that activate the aryl hydrocarbon receptor (AhR) signaling pathway (AID 743085); also: nearly all actives have a fitted effect of over 15% in size; also: potency is read from the fitted curve at half-maximal effect;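 as to activation: HG2L7.5c1 human HepG2 liver cells with stably integrated DRE-driven firefly reporter; series mostly up to about 70 µM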
Method in brief: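 24 h compound exposure, 37C, HepG2-derived HG2L7.5c1 cells with DRE-responsive luciferase. Readouts: fluorescence viability, then luminescence at room temperature after 30 min.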

[12] = qHTS assay to identify small molecule that activate the aryl hydrocarbon receptor (AhR) signaling pathway - cell viability counter screen (AID 743086);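 also: HepG2 liver cells carrying the AhR DRE luciferase reporter; series mostly up to about 70 µM; nearly all actives have a fitted effect of over 45% in size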
Method in brief: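 HepG2-AhR-luc (HG2L7.5c1) cells, 4000/well, were preincubated 5 h at 37C, exposed to compound in qHTS format for 24 hr at 37C, then given CellTiter-Fluor for 30 min; viability was read as fluorescence in the reporter wells.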

[13] = target: Peroxisome proliferator-activated receptor gamma (Homo sapiens) (UniProt P37231); experiment: qHTS assay to identify small molecule agonists of the peroxisome proliferator-activated receptor gamma (PPARg) signaling pathway (AID 743094; active = well fitted activation curve with a large enough effect in the signal ratio in the repeat runs, not every such curve was filed as active; the % refers to the signal ratio)
Method in brief: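 Agonism was assessed in a beta-lactamase reporter system, HEK293H cells with a stably integrated UAS-bla construct under PPARg control; the 17 h treatment at 37C preceded a 1 h room-temperature FRET substrate read.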

[14] = target: Peroxisome proliferator-activated receptor gamma (Homo sapiens) (UniProt P37231); experiment: qHTS assay to identify small molecule antagonists of the peroxisome proliferator-activated receptor gamma (PPARg) signaling pathway (AID 743191; calls by dose curve; also: series mostly up to about 63 µM; nearly all actives have a fitted effect of over 30% in size)
Method in brief: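 GeneBLAzer PPARg UAS-bla HEK293H cells carrying a UAS-driven beta-lactamase reporter were plated at 3000 cells/well, preincubated 5 h at 37C, then given compound for 17 h at 37C; LiveBLAzer B/G FRET substrate was read after 1 h at room temperature.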

[15] = qHTS assay for small molecule agonists of the antioxidant response element (ARE) signaling pathway - cell viability counter screen (AID 743203; calls by dose curve; also: nearly all actives have a fitted effect of over 55% in size)
Method in brief: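 ATP content via CellTiter-Glo luminescence served as the viability measure. Cells: ARE-bla HepG2, 2,000 per well. Exposure: 16 hrs, 37C/5% CO2.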

[16] = qHTS assay for small molecule activators of the heat shock response signaling pathway - cell viability counter screen (AID 743209); also: nearly all actives have a fitted effect of over 50% in size
Method in brief: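 Compounds dissolved in DMSO were added to overnight-plated HSE-bla HeLa cells and left 5 h at 37 C. Cell viability was quantified by luminescence using CellTiter-Glo.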

[17] = qHTS assay for small molecule activators of the heat shock response signaling pathway (AID 743210; active = well fitted activation curve with a large enough effect in the signal ratio in the repeat runs, with a control signal flat, not every such curve was filed as active; the % refers to the signal ratio; also: series mostly up to about 63 µM)
Method in brief: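 Heat shock element–beta-lactamase HeLa reporter cells; qHTS with compounds for 5 h at 37 C; detection by FRET substrate fluorescence after 2.5 h at RT.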

[18] = qHTS assay to identify small molecule antagonists of the thyroid receptor (TR) signaling pathway - cell viability counter screen (AID 743064); also: nearly all actives have a fitted effect of over 50% in size
Method in brief: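 Compounds were tested on GH3.TRE-Luc cells in the presence of T3 at 1 nM final. Following 23.5 h at 37 °C, cell viability was quantified by CellTiter-Fluor.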

[19] = qHTS assay to identify small molecule antagonists of the peroxisome proliferator-activated receptor gamma (PPARg) signaling pathway - cell viability counter screen (AID 743194); also: nearly all actives have a fitted effect of over 55% in size
Method in brief: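 PPARg-UAS-bla HEK293H cells were plated, rested 5 h at 37 C, then treated with compounds plus rosiglitazone (50 nM final) for 17 h at 37 C; viability was then read by CellTiter-Glo luminescence after 30 min at room temperature.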

[20] = qHTS assay for small molecule agonists of the antioxidant response element (ARE) signaling pathway (AID 743202; active = well fitted activation curve with a large enough effect in the signal ratio in the repeat runs, not every such curve was filed as active; the % refers to the signal ratio; also: potency is read from the fitted curve at half-maximal effect)
Method in brief: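 Following a 16 h, 37 C exposure of reporter HepG2 cells (ARE-driven beta-lactamase, 2,000 cells/well) to compounds, FRET substrate was applied for 2 h at room temperature and fluorescence intensity recorded.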

Chain of Aromatase (Homo sapiens) (P11511 whole entry, looked up): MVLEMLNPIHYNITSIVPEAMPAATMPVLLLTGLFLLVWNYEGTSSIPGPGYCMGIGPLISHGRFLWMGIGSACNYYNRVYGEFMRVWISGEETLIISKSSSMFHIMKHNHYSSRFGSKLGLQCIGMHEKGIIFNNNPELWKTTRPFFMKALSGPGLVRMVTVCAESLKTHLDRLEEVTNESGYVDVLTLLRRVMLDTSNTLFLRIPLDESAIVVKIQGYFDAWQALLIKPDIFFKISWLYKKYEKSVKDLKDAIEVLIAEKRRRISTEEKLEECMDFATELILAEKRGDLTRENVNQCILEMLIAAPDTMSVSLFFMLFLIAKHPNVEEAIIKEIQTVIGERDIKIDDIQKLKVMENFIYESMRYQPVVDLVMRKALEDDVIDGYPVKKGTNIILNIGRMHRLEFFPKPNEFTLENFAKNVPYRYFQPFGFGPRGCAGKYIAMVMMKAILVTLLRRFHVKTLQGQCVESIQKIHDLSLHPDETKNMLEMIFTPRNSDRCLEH
Chain of Estrogen receptor (Homo sapiens) (P03372 whole entry, looked up): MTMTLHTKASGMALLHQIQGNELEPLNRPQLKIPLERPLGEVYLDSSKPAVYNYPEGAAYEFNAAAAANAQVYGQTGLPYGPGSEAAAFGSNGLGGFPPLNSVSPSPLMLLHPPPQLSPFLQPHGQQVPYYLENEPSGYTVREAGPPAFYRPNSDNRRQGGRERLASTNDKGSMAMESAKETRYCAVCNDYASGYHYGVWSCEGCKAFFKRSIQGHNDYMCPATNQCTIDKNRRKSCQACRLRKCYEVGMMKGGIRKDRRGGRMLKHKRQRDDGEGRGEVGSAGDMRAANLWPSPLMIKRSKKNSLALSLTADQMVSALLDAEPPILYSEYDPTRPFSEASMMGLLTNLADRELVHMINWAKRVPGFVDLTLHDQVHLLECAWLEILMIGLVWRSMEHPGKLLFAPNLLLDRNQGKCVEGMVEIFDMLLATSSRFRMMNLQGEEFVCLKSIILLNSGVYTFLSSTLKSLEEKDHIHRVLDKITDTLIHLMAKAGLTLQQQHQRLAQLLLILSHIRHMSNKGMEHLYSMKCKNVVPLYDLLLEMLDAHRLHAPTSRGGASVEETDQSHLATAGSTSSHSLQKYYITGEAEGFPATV
Chain of Aryl hydrocarbon receptor (Homo sapiens) (P35869 whole entry, looked up): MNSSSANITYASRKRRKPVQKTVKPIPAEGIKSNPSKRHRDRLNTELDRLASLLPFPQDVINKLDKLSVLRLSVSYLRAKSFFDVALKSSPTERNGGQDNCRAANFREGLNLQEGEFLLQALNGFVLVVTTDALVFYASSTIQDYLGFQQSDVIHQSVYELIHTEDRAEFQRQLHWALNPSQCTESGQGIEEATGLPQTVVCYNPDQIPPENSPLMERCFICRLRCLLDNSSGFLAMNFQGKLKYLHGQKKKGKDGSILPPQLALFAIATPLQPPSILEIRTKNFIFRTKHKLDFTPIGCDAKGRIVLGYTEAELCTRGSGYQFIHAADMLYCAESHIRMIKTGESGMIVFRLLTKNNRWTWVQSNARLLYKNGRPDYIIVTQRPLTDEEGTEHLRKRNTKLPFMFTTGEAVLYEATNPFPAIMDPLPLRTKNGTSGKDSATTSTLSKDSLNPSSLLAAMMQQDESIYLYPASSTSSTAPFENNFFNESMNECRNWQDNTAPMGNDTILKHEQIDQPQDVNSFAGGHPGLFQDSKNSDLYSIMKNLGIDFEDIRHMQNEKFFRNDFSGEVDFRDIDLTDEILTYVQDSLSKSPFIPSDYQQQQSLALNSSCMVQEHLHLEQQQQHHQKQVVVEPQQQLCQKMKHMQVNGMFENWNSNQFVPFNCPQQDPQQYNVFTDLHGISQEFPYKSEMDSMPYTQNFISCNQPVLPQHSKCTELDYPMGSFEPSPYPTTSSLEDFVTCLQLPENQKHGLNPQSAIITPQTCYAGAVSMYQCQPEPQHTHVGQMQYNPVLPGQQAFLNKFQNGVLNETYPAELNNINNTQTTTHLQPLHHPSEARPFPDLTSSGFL
Chain of Peroxisome proliferator-activated receptor gamma (Homo sapiens) (P37231 whole entry, looked up): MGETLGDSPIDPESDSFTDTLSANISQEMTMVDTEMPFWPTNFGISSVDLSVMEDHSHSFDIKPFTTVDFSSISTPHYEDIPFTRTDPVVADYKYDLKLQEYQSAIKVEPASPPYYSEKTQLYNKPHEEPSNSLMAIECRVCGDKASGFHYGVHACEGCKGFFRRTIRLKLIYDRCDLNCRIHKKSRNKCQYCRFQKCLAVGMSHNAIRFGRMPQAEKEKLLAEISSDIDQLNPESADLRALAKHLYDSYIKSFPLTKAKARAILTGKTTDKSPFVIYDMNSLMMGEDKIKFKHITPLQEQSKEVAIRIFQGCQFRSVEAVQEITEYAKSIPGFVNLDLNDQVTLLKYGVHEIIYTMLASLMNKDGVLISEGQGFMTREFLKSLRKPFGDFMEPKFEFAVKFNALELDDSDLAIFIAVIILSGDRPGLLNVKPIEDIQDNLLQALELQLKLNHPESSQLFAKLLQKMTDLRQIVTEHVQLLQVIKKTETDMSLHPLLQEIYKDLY

CC(=O)NC(Cc1ccccc1)C(=O)O (stereo not drawn)
Potency [1]: inactive | Potency [2]: inactive | Potency [3]: inactive | outcome [4]: inactive | Potency [5]: inactive | Potency [6]: inactive | Potency [7]: inactive | outcome [8]: inactive | Potency [9]: inactive | Potency [10]: inactive | Potency [11]: inactive | Potency [12]: inactive | outcome [13]: inactive | outcome [14]: inactive | outcome [15]: inactive | outcome [16]: inactive | outcome [17]: inactive

C=C(C)C1CC=C(C)C(O)C1 (stereo not drawn)
Potency [18]: inactive | Potency [2]: inactive | Potency [3]: inactive | outcome [4]: inactive | Potency [5]: inactive | Potency [6]: inactive | outcome [8]: inactive | Potency [9]: inactive | Potency [10]: inactive | Potency [11]: inactive | outcome [13]: inactive | Potency [19]: inactive | Potency [20]: inactive | outcome [15]: inactive | outcome [16]: inactive | outcome [17]: inactive

COc1ccc(N=[N+]([O-])c2ccc(OC)cc2)cc1
Potency [18]: inactive | Potency [2]: inactive | outcome [4]: inactive | Potency [5]: inactive | Potency [6]: 0.0679 µM (active) | outcome [8]: inactive | Potency [9]: inactive | Potency [10]: inactive | Potency [11]: 9.59 µM (active) | Potency [12]: inactive | outcome [13]: inactive | outcome [14]: inactive | Potency [19]: inactive | outcome [15]: inactive | outcome [16]: inactive | outcome [17]: inactive

CC(C)c1ccc2oc3nc(N)c(C(=O)O)cc3c(=O)c2c1
Potency [18]: inactive | Potency [2]: inactive | outcome [4]: inactive | outcome [8]: inactive | Potency [9]: inactive | Potency [10]: inactive | Potency [11]: 0.841 µM (active) | outcome [13]: inactive | outcome [14]: inactive | Potency [19]: inactive | Potency [20]: 23.7 µM (active) | outcome [15]: inactive | outcome [16]: inactive | outcome [17]: inactive
